Here are results for 40 molecules from PubChem BioAssay (NCI).

Compounds without any hit were thinned out: in the full panel of roughly 79,000, 15% have a hit. A number with no mark means an inactive call. Rule as the data show it: active = growth inhibition above about 70%; inactive = the rest.

A short description of one experiment: NCI Yeast Anticancer Drug Screen. Data for the bub3 strain (AID 167). The settings on record: S. cerevisiae bub3 mutant strain, at 50.0 µM, stronger effect = higher value. The method in brief:
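Inhibition values come from growth of compound-treated mutant yeast normalised to vehicle-treated controls.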
As to `CC(O)C(=O)NN` (stereo not given), the growth inhibition is -4.65%.
Same read-out and setting: in the case of `COCC(=O)c1ccccc1` it was -0.65%.
For `O=C1C2=C(Nc3cc([N+](=O)[O-])ccc3N2)OC1c1ccc2c(c1)OCO2` (stereo not given), the growth inhibition was -28.2%.
In the case of `N#CSC1C=CS(=O)(=O)C1` (stereo not given), the growth inhibition was 3.55%.
On the same count and under the same terms, in the case of `CN(C)CCN(C=O)CCN(C)C` it was 0.6%.
`CC1(C)CC23C4COC(=O)C2CCC1C3CC4=O` (stereo not given): the growth inhibition was -0.25%.
`CC(=O)[CH-]C(=O)c1ccccc1.CC(=O)[CH-]C(=O)c1ccccc1.CC[C@H](/C=C/C(C)[C@H]1CCC2[C@@H]3CC=C4C[C@@H]([O-])CC[C@]4(C)C3CC[C@@]21C)C(C)C.CC[O-].[Ti+4]` (stereo not given in full): the growth inhibition was 5.3%.
Consider `O=C(CO)c1ccccc1`, for which the growth inhibition was 4%.
Still for that read-out and setting: the value for `CC1(C)CC(=O)C(/C=N/C(=S)NC2CCCCC2)=C(O)C1` was -7.7%; that for `CCNC(=O)C1CC2C=CC1C2` (stereo not given) was 3.05%; that for `Cc1cc(NC(=O)N(CCCl)N=O)c(C)cc1NC(=O)c1ccccc1` was -0.5%.
Same read-out and setting: in the case of `CC(=O)C1(C(C)=O)OC2c3ccccc3C=CN2C=C1C=O` (stereo not given) it was 6.05%.
Same read-out and setting: the value for `COc1ccccc1-c1coc2c(ccc3oc(C(C)C)cc32)c1=O` was -0.5%; that for `COc1cc(O)c(C(C)c2ccccc2)cc1N=O` (stereo not given) was 11.8%.
In the case of `O=C(NC(=S)OC1CCCC1OC(=S)NC(=O)c1ccccc1)c1ccccc1` (stereo not given), the growth inhibition was -13.2%.
Same read-out and setting: in the case of `CCOC(=O)c1ccccc1Nc1c(C(=O)OCC)cnc2cc3c(cc12)OCO3` it was -0.25%; in that of `CC(=O)Nc1ccc(S(=O)(=O)NC(=O)NC(C)C)cc1`, 3%; in that of `CCOC(=O)/C=C/SCC(N)C(=O)OCC` (stereo not given), -5.55%.
With `CSc1ncc2c(C#N)c3ccccn3c(=O)c2n1`, the growth inhibition is 14.4%.
The same measure, in the same setting: the value for `CC(=O)c1c(C)cc(C)nc1C` was 30.6%; that for `S=C(N/N=C/c1ccc(Cl)cc1Cl)NC1CCc2ccccc21` (stereo not given) was -7.95%; that for `CC1CC(=O)Nc2ncccc2N1` (stereo not given) was 8.05%.
Still for that read-out and setting: the value for `CN(C)C1=CC(=O)NC(c2ccccc2)C1` (stereo not given) was -3.45%; that for `c1ccc(C2=NN(c3ccccc3)C3C4CCC(C4)C23)cc1` (stereo not given) was 13.8%; that for `CN(C)c1ccc(/C=C2\CCOC2=O)cc1` was 2.95%.
On the same count and under the same terms, in the case of `O=[N+]([O-])C(/C=N/Nc1ccccc1)/C=N/Nc1ccccc1` it was -24.6%.
`NNc1nnnc2ccccc12`: the growth inhibition is -31.1%.
As for `COc1ccc(CCC2(C)OCCCO2)cc1`, the growth inhibition was -5.8%.
For the molecule `Nc1[nH]c(=S)[nH]c(=O)c1NS(=O)(=O)c1ccccc1`, the growth inhibition was -10.2%.
Regarding `c1cncc(-c2c3ccccc3cc3ccccc23)c1`, the growth inhibition is 4.8%.
Turning to `O=C(C(=Cn1c(=O)cc[nH]c1=S)C(=O)c1ccccc1)c1ccccc1`, the growth inhibition is -15.6%.
On the same count and under the same terms, the value for `CC(=O)OCCC(OC(C)=O)c1ccccn1` (stereo not given) was 3.95%; that for `CCCC/C(=N/O)c1ccccc1` was -21.6%; that for `COc1cc2c(cc1OCc1ccccc1)NC(=O)C2` was -18.9%.
Consider `Nc1cc(Br)cc2c1-c1ccc(Br)cc1C2=O`, for which the growth inhibition was 5.15%.
On to `CCNC(=O)c1ccccc1C(=O)c1ccccc1`, for which the growth inhibition is -0.75%.
Same read-out and setting: in the case of `CC1=NN(C(=O)CC(=O)N(C(=O)c2ccccc2Cl)c2ccc(C)cc2)C(=O)C1N=Nc1ccc([N+](=O)[O-])cc1` (stereo not given) it was 54.1%; in that of `CC(=O)N1CCN(c2ccccc2Cl)CC1`, -10.6%.
Same read-out and setting: in the case of `COC1=CCC=C(C(C)(C)C)C1` it was -12.2%; in that of `COc1cc(CCNC2=CC(=O)c3ncccc3C2=O)ccc1O`, 5.8%.

A further experiment is described as follows: NCI Yeast Anticancer Drug Screen. Data for the mlh1 rad18 strain (AID 175). The settings on record: S. cerevisiae mlh1 rad18 strain growth inhibition; at 50.0 µM; stronger effect = higher value. Put shortly:
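Steps: expose repair-defective yeast to compound; measure growth; express inhibition against vehicle-treated controls.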
As to `CC(O)C(=O)NN` (stereo not given), the growth inhibition is 9.4%.
The same measure, in the same setting: in the case of `COCC(=O)c1ccccc1` it was 32.9%; in that of `O=C1C2=C(Nc3cc([N+](=O)[O-])ccc3N2)OC1c1ccc2c(c1)OCO2` (stereo not given), -5.45%.
The same measure, in the same setting: in the case of `N#CSC1C=CS(=O)(=O)C1` (stereo not given) it was 58.8%; in that of `CN(C)CCN(C=O)CCN(C)C`, -0.2%; in that of `CC1(C)CC23C4COC(=O)C2CCC1C3CC4=O` (stereo not given), -21.4%.
Turning to `CC(=O)[CH-]C(=O)c1ccccc1.CC(=O)[CH-]C(=O)c1ccccc1.CC[C@H](/C=C/C(C)[C@H]1CCC2[C@@H]3CC=C4C[C@@H]([O-])CC[C@]4(C)C3CC[C@@]21C)C(C)C.CC[O-].[Ti+4]` (stereo not given in full), the growth inhibition is -12.2%.
For `O=C(CO)c1ccccc1`, the growth inhibition is 19.6%.
As for `CC1(C)CC(=O)C(/C=N/C(=S)NC2CCCCC2)=C(O)C1`, the growth inhibition is -8%.
Same read-out and setting: the value for `CCNC(=O)C1CC2C=CC1C2` (stereo not given) was 1.5%; that for `Cc1cc(NC(=O)N(CCCl)N=O)c(C)cc1NC(=O)c1ccccc1` was 55.2%.
On the same count and under the same terms, the value for `CC(=O)C1(C(C)=O)OC2c3ccccc3C=CN2C=C1C=O` (stereo not given) was 11.1%.
Still for that read-out and setting: in the case of `COc1ccccc1-c1coc2c(ccc3oc(C(C)C)cc32)c1=O` it was 22.6%.
For the molecule `COc1cc(O)c(C(C)c2ccccc2)cc1N=O` (stereo not given), the growth inhibition was -6.15%.
For `O=C(NC(=S)OC1CCCC1OC(=S)NC(=O)c1ccccc1)c1ccccc1` (stereo not given), the growth inhibition was -33.7%.
The same measure, in the same setting: in the case of `CCOC(=O)c1ccccc1Nc1c(C(=O)OCC)cnc2cc3c(cc12)OCO3` it was -7.8%; in that of `CC(=O)Nc1ccc(S(=O)(=O)NC(=O)NC(C)C)cc1`, 14.3%.
The same measure, in the same setting: in the case of `CCOC(=O)/C=C/SCC(N)C(=O)OCC` (stereo not given) it was -4.55%.
As for `CSc1ncc2c(C#N)c3ccccn3c(=O)c2n1`, the growth inhibition was -17.5%.
As to `CC(=O)c1c(C)cc(C)nc1C`, the growth inhibition is 9%.
Turning to `S=C(N/N=C/c1ccc(Cl)cc1Cl)NC1CCc2ccccc21` (stereo not given), the growth inhibition is -9.25%.
Still for that read-out and setting: the value for `CC1CC(=O)Nc2ncccc2N1` (stereo not given) was -9.45%.
On to `CN(C)C1=CC(=O)NC(c2ccccc2)C1` (stereo not given), for which the growth inhibition is -11.6%.
Still for that read-out and setting: in the case of `c1ccc(C2=NN(c3ccccc3)C3C4CCC(C4)C23)cc1` (stereo not given) it was 12.1%.
With `CN(C)c1ccc(/C=C2\CCOC2=O)cc1`, the growth inhibition was 8.6%.
Still for that read-out and setting: in the case of `O=[N+]([O-])C(/C=N/Nc1ccccc1)/C=N/Nc1ccccc1` it was -10.9%; in that of `NNc1nnnc2ccccc12`, 22.2%.
With `COc1ccc(CCC2(C)OCCCO2)cc1`, the growth inhibition is 17.4%.
Still for that read-out and setting: in the case of `Nc1[nH]c(=S)[nH]c(=O)c1NS(=O)(=O)c1ccccc1` it was 18.4%; in that of `c1cncc(-c2c3ccccc3cc3ccccc23)c1`, 5.1%; in that of `O=C(C(=Cn1c(=O)cc[nH]c1=S)C(=O)c1ccccc1)c1ccccc1`, -9.7%.
The same measure, in the same setting: in the case of `CC(=O)OCCC(OC(C)=O)c1ccccn1` (stereo not given) it was -18.6%.
`CCCC/C(=N/O)c1ccccc1`: the growth inhibition is -6.95%.
For `COc1cc2c(cc1OCc1ccccc1)NC(=O)C2`, the growth inhibition was -7%.
The same measure, in the same setting: the value for `Nc1cc(Br)cc2c1-c1ccc(Br)cc1C2=O` was 10%.
As to `CCNC(=O)c1ccccc1C(=O)c1ccccc1`, the growth inhibition was 11.5%.
Turning to `CC1=NN(C(=O)CC(=O)N(C(=O)c2ccccc2Cl)c2ccc(C)cc2)C(=O)C1N=Nc1ccc([N+](=O)[O-])cc1` (stereo not given), the growth inhibition was 46.1%.
For the molecule `CC(=O)N1CCN(c2ccccc2Cl)CC1`, the growth inhibition is -22.7%.
Take `COC1=CCC=C(C(C)(C)C)C1`: the growth inhibition is 21.7%.
Turning to `COc1cc(CCNC2=CC(=O)c3ncccc3C2=O)ccc1O`, the growth inhibition was 14.3%.
